# Laboratory results taken from publication PMC9911399, “Two distinct binding modes provide the RNA-binding protein RbFox with extraordinary sequence specificity”.
# Residue numbers refer to the chain shown, from its start. The full ranking holds about 16,000 sequences; the median of “ka relative to ugcaugu” is about 0.096, and the highest 2% start at about 0.35. The sample holds the highest values, similar sequences and a random draw of the others, so the mix is not that of the screen.
# B1: GAAGAAU (DNA:RNA)
# RNA: GGGAGACCGGAAUUCAGAUUGUCCGAAGAAUUUAAAUCCCGUCGUAGCCACCA
# DNA 1: CAATCTGAATTCCGGTCTCCC
# DNA 2: TGGTGGCTACGACGGGATT
# B2: CGUUCGG (DNA:RNA)
# RNA: GGGAGACCGGAAUUCAGAUUGUCCCGUUCGGUUAAAUCCCGUCGUAGCCACCA
# DNA 1: CAATCTGAATTCCGGTCTCCC
# DNA 2: TGGTGGCTACGACGGGATT
# B3: CGGUUCG (DNA:RNA)
# RNA: B2 RNA with U27G, C29U, G30C
# DNA 1: CAATCTGAATTCCGGTCTCCC
# DNA 2: TGGTGGCTACGACGGGATT
# B4: CGUUAUG (DNA:RNA)
# RNA: B2 RNA with C29A, G30U
# DNA 1: CAATCTGAATTCCGGTCTCCC
# DNA 2: TGGTGGCTACGACGGGATT
# B5: GGUUAUG (DNA:RNA)
# RNA: B2 RNA with C25G, C29A, G30U
# DNA 1: CAATCTGAATTCCGGTCTCCC
# DNA 2: TGGTGGCTACGACGGGATT
# B6: GUUCGGG (DNA:RNA)
# RNA: B2 RNA with C25G, G26U, U28C, C29G
# DNA 1: CAATCTGAATTCCGGTCTCCC
# DNA 2: TGGTGGCTACGACGGGATT
# B7: GUCCCGG (DNA:RNA)
# RNA: B2 RNA with C25G, G26U, U27C, U28C
# DNA 1: CAATCTGAATTCCGGTCTCCC
# DNA 2: TGGTGGCTACGACGGGATT
# B8: GGGGUUC (DNA:RNA)
# RNA: B1 RNA with A26G, A27G, A29U, A30U, U31C
# DNA 1: CAATCTGAATTCCGGTCTCCC
# DNA 2: TGGTGGCTACGACGGGATT
# B9: GGGUUCG (DNA:RNA)
# RNA: B2 RNA with C25G, U27G, C29U, G30C
# DNA 1: CAATCTGAATTCCGGTCTCCC
# DNA 2: TGGTGGCTACGACGGGATT
# B10: GGUUCGG (DNA:RNA)
# RNA: B2 RNA with C25G
# DNA 1: CAATCTGAATTCCGGTCTCCC
# DNA 2: TGGTGGCTACGACGGGATT
# B11: GUAAAAU (DNA:RNA)
# RNA: B1 RNA with A26U, G28A
# DNA 1: CAATCTGAATTCCGGTCTCCC
# DNA 2: TGGTGGCTACGACGGGATT
# B12: GGCCGCA (DNA:RNA)
# RNA: B2 RNA with C25G, U27C, U28C, C29G, G30C, G31A
# DNA 1: CAATCTGAATTCCGGTCTCCC
# DNA 2: TGGTGGCTACGACGGGATT
# B13: CCUGUUG (DNA:RNA)
# RNA: B2 RNA with G26C, U28G, C29U, G30U
# DNA 1: CAATCTGAATTCCGGTCTCCC
# DNA 2: TGGTGGCTACGACGGGATT
# B14: AGGGCAC (DNA:RNA)
# RNA: B2 RNA with C25A, U27G, U28G, G30A, G31C
# DNA 1: CAATCTGAATTCCGGTCTCCC
# DNA 2: TGGTGGCTACGACGGGATT
# B15: UAGCUUA (DNA:RNA)
# RNA: B1 RNA with G25U, A27G, G28C, A29U, A30U, U31A
# DNA 1: CAATCTGAATTCCGGTCTCCC
# DNA 2: TGGTGGCTACGACGGGATT
# B16: GUUAGGG (DNA:RNA)
# RNA: B2 RNA with C25G, G26U, U28A, C29G
# DNA 1: CAATCTGAATTCCGGTCTCCC
# DNA 2: TGGTGGCTACGACGGGATT
# B17: ACCGGAG (DNA:RNA)
# RNA: B1 RNA with G25A, A26C, A27C, A29G, U31G
# DNA 1: CAATCTGAATTCCGGTCTCCC
# DNA 2: TGGTGGCTACGACGGGATT
# B18: AAUUGGC (DNA:RNA)
# RNA: B2 RNA with C25A, G26A, C29G, G31C
# DNA 1: CAATCTGAATTCCGGTCTCCC
# DNA 2: TGGTGGCTACGACGGGATT
# B19: ACCACUC (DNA:RNA)
# RNA: B2 RNA with C25A, G26C, U27C, U28A, G30U, G31C
# DNA 1: CAATCTGAATTCCGGTCTCCC
# DNA 2: TGGTGGCTACGACGGGATT
# B20: UGUUAUG (DNA:RNA)
# RNA: B2 RNA with C25U, C29A, G30U
# DNA 1: CAATCTGAATTCCGGTCTCCC
# DNA 2: TGGTGGCTACGACGGGATT
# B21: UAUGUCG (DNA:RNA)
# RNA: B2 RNA with C25U, G26A, U28G, C29U, G30C
# DNA 1: CAATCTGAATTCCGGTCTCCC
# DNA 2: TGGTGGCTACGACGGGATT
# B22: UGUCAUG (DNA:RNA)
# RNA: B2 RNA with C25U, U28C, C29A, G30U
# DNA 1: CAATCTGAATTCCGGTCTCCC
# DNA 2: TGGTGGCTACGACGGGATT
# B23: UGUCAUC (DNA:RNA)
# RNA: B2 RNA with C25U, U28C, C29A, G30U, G31C
# DNA 1: CAATCTGAATTCCGGTCTCCC
# DNA 2: TGGTGGCTACGACGGGATT
# B24: CUGUAUC (DNA:RNA)
# RNA: B2 RNA with G26U, U27G, C29A, G30U, G31C
# DNA 1: CAATCTGAATTCCGGTCTCCC
# DNA 2: TGGTGGCTACGACGGGATT
# B25: CGUCCUG (DNA:RNA)
# RNA: B2 RNA with U28C, G30U
# DNA 1: CAATCTGAATTCCGGTCTCCC
# DNA 2: TGGTGGCTACGACGGGATT
# B26: UGUAUCU (DNA:RNA)
# RNA: B2 RNA with C25U, U28A, C29U, G30C, G31U
# DNA 1: CAATCTGAATTCCGGTCTCCC
# DNA 2: TGGTGGCTACGACGGGATT
# B27: UGUUAUC (DNA:RNA)
# RNA: B2 RNA with C25U, C29A, G30U, G31C
# DNA 1: CAATCTGAATTCCGGTCTCCC
# DNA 2: TGGTGGCTACGACGGGATT
# B28: GGCUAUC (DNA:RNA)
# RNA: B2 RNA with C25G, U27C, C29A, G30U, G31C
# DNA 1: CAATCTGAATTCCGGTCTCCC
# DNA 2: TGGTGGCTACGACGGGATT
# B29: CGUCAUG (DNA:RNA)
# RNA: B2 RNA with U28C, C29A, G30U
# DNA 1: CAATCTGAATTCCGGTCTCCC
# DNA 2: TGGTGGCTACGACGGGATT
# B30: UGUCCUG (DNA:RNA)
# RNA: B2 RNA with C25U, U28C, G30U
# DNA 1: CAATCTGAATTCCGGTCTCCC
# DNA 2: TGGTGGCTACGACGGGATT
# B31: GGCUAUG (DNA:RNA)
# RNA: B2 RNA with C25G, U27C, C29A, G30U
# DNA 1: CAATCTGAATTCCGGTCTCCC
# DNA 2: TGGTGGCTACGACGGGATT
# Target: T1, RBFOX1 RRM RbFoxmut (Fox-RRM*) (Homo sapiens, UniProt Q9NWB1 109-208, R118D;E147R;N151S;E152T)
# T1 sequence: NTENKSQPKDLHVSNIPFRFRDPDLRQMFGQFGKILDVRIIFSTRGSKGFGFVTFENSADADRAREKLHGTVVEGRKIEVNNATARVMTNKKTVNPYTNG
# Assay: EMSA; HiTS-Eq, 1 nM pool, 10 min; buffer printed only for the single-RNA assays: 10 mM Tris pH 7.5, 150 mM NaCl, 3.4 mM EDTA, 0.001% NP-40, 30 C
# Conditions: tags: His6 N-terminal (pET28a); label: 5' 32P
# In short: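 Relative association constants, normalised to the cognate motif, were derived by comparing read counts of each RNA species with those of the control reaction. The RNA sequenced was the free fraction, separated by 8% native PAGE after a 10 min equilibration in 50 µL of 1 nM 5′-radiolabelled RNA (7 randomized nucleotides) with increasing concentrations of purified wild-type or mutant RbFox RRM.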
row,Binder,binding signal
1,B1,0.0873 KA relative to UGCAUGU
2,B2,0.115 KA relative to UGCAUGU
3,B3,0.371 KA relative to UGCAUGU
4,B4,0.269 KA relative to UGCAUGU
5,B5,0.585 KA relative to UGCAUGU
6,B6,0.0874 KA relative to UGCAUGU
7,B7,0.0859 KA relative to UGCAUGU
8,B8,0.239 KA relative to UGCAUGU
9,B9,0.4 KA relative to UGCAUGU
10,B10,0.126 KA relative to UGCAUGU
11,B11,0.0936 KA relative to UGCAUGU
12,B12,0.107 KA relative to UGCAUGU
13,B13,0.136 KA relative to UGCAUGU
14,B14,0.0707 KA relative to UGCAUGU
15,B15,0.134 KA relative to UGCAUGU
16,B16,0.0712 KA relative to UGCAUGU

row,Binder,binding signal
1,B17,0.0806 KA relative to UGCAUGU
2,B18,0.114 KA relative to UGCAUGU
3,B19,0.0459 KA relative to UGCAUGU
4,B20,1.04 KA relative to UGCAUGU
5,B21,0.133 KA relative to UGCAUGU
6,B22,0.597 KA relative to UGCAUGU
7,B23,0.183 KA relative to UGCAUGU
8,B24,0.362 KA relative to UGCAUGU
9,B25,0.132 KA relative to UGCAUGU
10,B26,0.296 KA relative to UGCAUGU
11,B27,0.351 KA relative to UGCAUGU
12,B28,0.226 KA relative to UGCAUGU
13,B29,0.275 KA relative to UGCAUGU
14,B30,0.133 KA relative to UGCAUGU
15,B31,0.405 KA relative to UGCAUGU
